Source: PubChem (National Center for Advancing Translational Sciences (NCATS))
An excerpt weighted towards active compounds, which were near 9.2% of everything screened.
ELG1 DNA repair – qHTS screen for small molecules that inhibit ELG1-dependent DNA repair in human embryonic kidney (HEK293T) cells expressing luciferase-tagged ELG1 | HEK293T ELG1-luciferase reporter, luminescence, 16 h; DNA damage induced by 5-fluorouridine | Potency, µM (highest dose often 46.1 µM), for the others: at the highest dose activity change, negative = inhibition, usual class: inhibitors | 330,000 compounds, 2.3% hits; further: on the % scale 0 is the no-effect control and ±100 the full control effect; nearly all actives have a fitted effect of over 55% in size
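Cells (2,000 per well) received 5-fluorouridine plus test compound or DMSO and were incubated 16 hr at 37 °C, 5% CO2. Luciferase activity was read by luminescence 30 min after ONE-Glo addition; signal suppression marked inhibition of damage-induced ELG1 function.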
ELG1 genotox – qHTS screen for small molecules that induce genotoxicity in human embryonic kidney (HEK293T) cells expressing luciferase-tagged ELG1. 330,000 compounds, 1.3% hits. HEK293T ELG1-luciferase reporter, luminescence, 16 h. Potency, µM (top dose mostly 46 µM), without a hit: at the highest dose activity change, positive = activation, most hits filed as activators; further: % of control where 0% means no effect; nearly all actives have a fitted effect of over 60% in size
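HEK293T cells expressing luciferase-tagged ELG1 were exposed to compound or DMSO vehicle for 16 hr at 37 °C and 5% CO2. Luciferase activity was then measured with ONE-Glo after 30 min at room temperature.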
FLuc modulator – qHTS profiling assay for firefly luciferase inhibitor/activator using purifed enzyme and Km concentrations of substrates (counterscreen for miR-21 project); purified FLuc, Km substrates, luminescence inhibition; Potency, µM (highest dose often 57.5 µM), for inactives: top-dose activity change, negative = inhibition, actives largely listed as inhibitors; 360,000 compounds, 6.9% hits;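 further: plate controls were vehicle for no effect and reference inhibitor for full effect; nearly all actives have a fitted effect of over 55% in size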
Target sequence (P08659 whole entry, looked up): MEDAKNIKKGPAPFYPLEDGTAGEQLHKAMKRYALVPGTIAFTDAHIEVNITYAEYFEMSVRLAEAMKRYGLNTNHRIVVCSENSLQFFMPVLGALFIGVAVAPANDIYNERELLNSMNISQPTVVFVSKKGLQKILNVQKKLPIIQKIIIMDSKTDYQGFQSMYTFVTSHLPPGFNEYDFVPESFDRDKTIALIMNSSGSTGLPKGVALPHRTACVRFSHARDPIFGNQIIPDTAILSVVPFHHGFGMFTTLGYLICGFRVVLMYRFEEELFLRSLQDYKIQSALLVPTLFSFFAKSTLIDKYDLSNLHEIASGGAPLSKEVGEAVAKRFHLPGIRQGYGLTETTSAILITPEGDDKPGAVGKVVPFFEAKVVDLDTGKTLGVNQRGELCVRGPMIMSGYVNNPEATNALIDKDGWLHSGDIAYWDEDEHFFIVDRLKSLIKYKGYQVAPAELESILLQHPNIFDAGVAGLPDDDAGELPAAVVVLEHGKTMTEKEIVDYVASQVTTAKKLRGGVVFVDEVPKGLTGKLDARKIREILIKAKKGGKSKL
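Purified P. pyralis luciferase (10nM final) with 10uM D-luciferin and 10uM ATP (Km levels) in 50mM Tris acetate pH 7.5, 10mM Mg acetate, 0.01% Tween-20, 0.05% BSA; qHTS 6-point titration, ~60 µM downward; luminescence read.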
NPC1 prom act – qHTS Assay for NPC1 Promoter Activators | Huh7 NPC1 promoter luciferase reporter, 24 h | Potency, µM (top dose mostly 9.22 µM), for inactives: top-dose activation, actives largely listed as activators | 320,000 compounds, 2.4% hits; further: % of control where 0% means no effect; nearly all actives have a fitted effect of over 60% in size
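Readout is luciferase luminescence, reflecting NPC1 promoter activation in stably transfected Huh7 cells after 24 h compound exposure at 37 °C in reduced-serum medium with 10% FBS.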
Rab9 promoter act – qHTS Assay for Rab9 Promoter Activators; Huh7 Rab9 promoter-luciferase reporter, luminescence, 24 h; Potency, µM (doses to about 9.22 µM), without a hit: at the highest dose activation, negative = inhibition, actives largely listed as activators; 320,000 compounds, 2.8% hits; further: % of control where 0% means no effect; nearly all actives have a fitted effect of over 60% in size
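Cells were plated at 1500 per well in reduced-serum medium with 10% FBS and left 2 h. Compound in DMSO was then added for 24 h at 37 °C. Reporter signal was read by luminescence after 10 min with luciferase detection reagent.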
SMN2 splice enh – qHTS Assay for Enhancers of SMN2 Splice Variant Expression. HEK293 SMN2-luciferase splicing reporter, luminescence, 30-36 h. Potency, µM (series often up to 46.1 µM), without a hit: at the top dose activity change, positive = activation, actives largely listed as activators. 210,000 compounds, 2.8% hits; further: % of control where 0% means no effect; nearly all actives have a fitted effect of over 55% in size
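HEK293 cells carry an SMN2 minigene-luciferase reporter in which exon 7 inclusion puts luciferase in frame. Cells were seeded at 2000 cells/well, attached for 10-12 hours, then exposed to compounds for 30-36 hours at 37C before ONE-Glo luminescence.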
* = called active by the depositor; ? = inconclusive; nt = no result shown. The call rests on the fitted dose curve; in most records, active means well fitted curve in the direction sought with a large enough effect; inconclusive means small, poorly fitted or top-dose-only effect, or another doubt; inactive means no such curve, though single readings can be large; an effect the other way counts as inactive or inconclusive. Potency means the concentration at half of the fitted maximal effect.

SMILES	ELG1 DNA repair	ELG1 genotox	FLuc modulator	NPC1 prom act	Rab9 promoter act	SMN2 splice enh
COc1ccccc1NC(=O)Nc1nnc(CC(=O)Nc2cccc(C)c2)s1	1%	0%	-3%	2%	2%	nt
O=C1/C(=C/c2ccc([N+](=O)[O-])cc2)C=C(c2ccccc2)N1c1ccccc1	0%	3%	0%	2%	1%	nt
CN(C)S(=O)(=O)c1ccc(NC(=O)CSc2nc3ccccc3n2-c2ccccc2)cc1	?	-3%	4%	-7%	-18%	-66%
COc1cc(-c2nc(C(=O)NC3CCCCC3)cc3c2[nH]c2ccccc23)cc(OC)c1OC	5.8µM*	-4%	2%	-5%	-11%	nt
O=C(NCC(=O)N1CCN(Cc2ccccc2)CC1)c1cc(Cl)cc([N+](=O)[O-])c1	?	0%	nt	nt	nt	nt
Cc1cc(C)c(Nc2ncccc2C(=O)O)c(C)c1	3%	2%	-12%	0%	-13%	nt
COc1cccc(NC(=O)Cc2ccccc2)c1	?	12%	-19%	11%	2%	-18%
CCn1cc(C(=O)NCc2ccc3c(c2)OCO3)c(=O)c2cc(F)c(N3CCN(C(=O)c4ccco4)CC3)cc21	9.2µM*	-19%	9%	-8%	-15%	-83%
COc1ccc(OC)c(/C=C(\C#N)c2nc3ccccc3c(=O)[nH]2)c1	nt	nt	-11%	nt	nt	-11%
COc1cc(C(=O)NCc2nnc(SCC(=O)NCc3ccco3)o2)cc(OC)c1OC	18%	4%	2%	-4%	0%	nt
COc1ccc(OCc2cc(C(=O)N3CCCC(OC)C3)no2)c2ccccc12 (centres undefined)	?	?	27µM*	?	?	nt
COc1ccc(Cl)cc1C(=O)Nc1ccc2c(c1)OCCO2	?	?	1.9µM*	?	26%	nt
O=C1c2ccccc2C(=O)c2cc(NC(=O)C3CC3)ccc21	?	?	?	2.5µM*	2.2µM*	11µM*
Cc1ccc(NC(=S)Nc2ccccn2)cc1C	?	16%	17µM*	18%	?	nt
O=C(N/N=C/c1ccccc1Cl)c1ccc(F)cc1	?	?	2.7µM*	2.2µM*	2.5µM*	12%
CCCCC(=O)OCC(=O)c1ccc(OCC)cc1	?	5%	0.85µM*	17%	10%	-5%
Nc1ccc2oc(-c3ccccc3Br)nc2c1	nt	nt	3.4µM*	nt	nt	13µM*
COc1ccc(-c2cc(C(F)(F)F)n3nc(C(=O)N4CCCCC4)cc3n2)cc1	-4%	-6%	?	2%	-2%	-10%
Cc1ccc(SCc2cn3cccnc3n2)cc1	?	?	?	?	27%	21%
CCCc1ccc2oc(C(=O)N(Cc3nccn3C)C(C)C)c(C)c2c1	0%	13%	?	18%	27%	nt
COc1ccc(Nc2nc(C(=O)N3CCc4ccccc4C3)cs2)cc1	11%	0%	-7%	5%	-3%	nt
Cc1ccc(NC(=O)Cn2cc(S(=O)(=O)N3CCCC3)c(S(=O)(=O)N3CCCC3)c2)cc1F	nt	nt	-12%	nt	nt	nt
COc1ccccc1NC(=O)c1ccc2c(c1)OCO2	?	10µM*	15µM*	2.5µM*	4µM*	nt
CC(=O)Oc1ccc2c(=O)c(-c3ccccc3)coc2c1	?	0%	13µM*	?	?	25µM*
COc1ccc(C(=O)CCc2ccccc2)cc1	?	?	17µM*	?	?	nt
COC(=O)Cc1c(OC)ccn(CCc2c[nH]c3ccccc23)c1=O	?	?	17µM*	?	3.2µM*	11µM*
COc1cc(C2C(C#N)=C(N)N(N(C)C)C3=C2C(=O)CC(C)(C)C3)ccc1O (centres undefined)	20%	0%	-1%	2%	-1%	nt
